Nrf2 ARE act: activators of Nrf2 (ARE) signaling; Potency, µM (highest dose often 46.1 µM), without a hit: at the top dose activation, most hits filed as activators; AREc32 ARE-luciferase reporter (MCF7-derived line), luminescence, 24 h; AID 624171; 410,000 tested, 0.31% active; note: potency is the fitted concentration of half-maximal effect; % of control where 0% means no effect; nearly all actives have a fitted effect of over 65% in size
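AREc32 cells carrying an ARE-driven firefly luciferase reporter were seeded at 1000 cells/well in OPTI-MEM with 5% FBS, then exposed to compound for 24 hr at 37 deg C. Luminescence was read with Steady-Glo after 30 min at RT.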
A549 tox: kills or reduces viability of A549 cells in Nrf2 counter-screen. Potency, µM (highest dose often 46 µM), for inactives: at the top dose activity change, negative = cytotoxicity, usual class: inhibitors. 390,000 tested, 0.16% active. A549 ARE-Fluc cells, CellTiter-Fluor viability, 18-24 h; note: potency is the fitted concentration of half-maximal effect; % is set by controls: 0 for no effect and ±100 for the full control effect
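A549 ARE_Fluc cells in 5% FBS OPTI-MEM were exposed to compounds in concentration-response for 18-24 h at 37 deg C. Viability was read by CellTiter-Fluor fluorescence (Ex 405/Em 525) after 30 min, before the luciferase read.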
BRCA1 expr act: BRCA1 expression activation; MCF7-BRCA1-FFLuc reporter, luminescence, 48 h; response scale: scaled: vehicle 0%, 10 µM genistein 100%; Potency, µM (highest dose often 46.1 µM), for the others: top-dose activation, hits mostly activators; 380,000 tested, 1.1% active; note: potency is the fitted concentration of half-maximal effect; nearly all actives have a fitted effect of over 80% in size
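Quantitative HTS in MCF7 cells stably reporting BRCA1 expression via firefly luciferase. Compound treatment lasts 48 h at 37 °C in phenol-red free MEM. Activation is expressed relative to genistein at 10 microM and DMSO.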
p53 reactivator: restores transcriptional activity of mutant p53; H1299 p53-A138V BP100-luciferase reporter, luminescence, 24 h; Potency, µM (top dose mostly 92.2 µM), inactives show at the top dose activity change, positive = activation, most hits filed as activators; 320,000 tested, 0.063% active; note: potency is the fitted concentration of half-maximal effect; % of control where 0% means no effect; nearly all actives have a fitted effect of over 45% in size
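H1299 (p53-null), stable ts p53-A138V + BP100-Luc; 1000 cells/well, Opti-MEM/10% FBS; cpd 4 pt, 1:5; 24 h, 37 deg C, 5% CO2; detection reagent 10 min RT; luminescence.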
Nrf2 inh: inhibitors of Nrf2 signaling. A549 ARE-Fluc reporter, luciferase luminescence, 18-24 h. Potency, µM (series often up to 46 µM), for inactives: at the top dose activity change, negative = inhibition, hits mostly inhibitors. 360,000 tested, 2.1% active; note: potency is the fitted concentration of half-maximal effect; % is set by controls: 0 for no effect and ±100 for the full control effect; nearly all actives have a fitted effect of over 60% in size
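In this cell-based qHTS, ARE-driven firefly luciferase in A549 cells reports Nrf2 activity; the luminescent signal after BugLite lysis is the measured value, with a prior CellTiter-Fluor read for cell health.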
IL-2 act: activators of IL-2; IL-2 activation reporter assay, cell-based qHTS; stimulated with anti-CD3/CD4/CD28 beads; in transgenic mouse T cells; activation, % (series mostly up to about 46 µM); 360,000 tested, 0.065% active; AID 652025; in the data active = activation above about 50%; inconclusive = mostly about 30% to 49%; note: 0% is about no effect
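Quantitative HTS in unstimulated transgenic mouse T cells, with memory T cells as non-tolerant control and PMA/ionomycin as tolerance-bypass control. Compound pretreatment lasted 60 minutes before 18 h bead stimulation; EGFP/DsRed fluorescence read.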
* = called active by the depositor; u = inconclusive; x = no result given; ! = a repeat was not active; [ ] = dose if it differs, or a comment. Most compounds without a hit are left out; they make up all but 3.2% or so of the library. Unless noted, calls come from the whole dose curve; as a rule, active = well fitted curve in the direction sought with a large enough effect; inconclusive = small, poorly fitted or top-dose-only effect, or another doubt; inactive = no such curve, though single readings can be large; an effect the other way counts as inactive or inconclusive.

SMILES	Nrf2 ARE act	A549 tox	BRCA1 expr act	p53 reactivator	Nrf2 inh	IL-2 act
CC(C)c1ccc(C(=O)CSc2ncn[nH]2)cc1	7%	-7%	14µM*	u	u	-3
CCC(C(=O)NC1CCCCCC1)n1nc(C)c2c(C)n(-c3ccccc3)nc2c1=O (configuration not stated)	-1%	1%	-16%	-1%	21%	-3
O=C(CCc1ccccc1)NC(NC(=S)Nc1ccc(Br)cc1)C(Cl)(Cl)Cl (configuration not stated)	8%	u	-62%	-6%	9.2µM*	-1
O=c1cccccc1NN=C1CCCCCC1	10%	-1%	10µM*	u	u	-1
CCOC(=O)c1cnc2ccc(C(=O)OC)cc2c1Nc1cccc(C(=O)O)c1	0%	-8%	1%	-2%	2%	0
CCN(CC)c1ccc(/C=C(/C#N)C(=O)NCc2ccccc2)o1	4%	-13%	10µM*	27%	28%	29
c1cncc(-c2nnc(-c3cccs3)o2)c1	7%	-3%	14µM*	8%	5%	0
C[C@@H](NC(=O)c1coc(=O)c(Br)c1)c1ccccc1	11µM*	-12%	-78%	-33%	u	0
CCOC(=O)c1c(NC(=O)COc2ccc(OC)cc2)sc(C(=O)N(CC)CC)c1C	-1%	-22%	x	x	23µM*	x
Cc1nn(-c2ccc(N3CCCCC3)nn2)c(C)c1CCC(=O)NCc1ccc(OC(C)C)cc1	-1%	-1%	x	x	-8%	x
Cc1cccc(OCC2=NS(=O)(=O)c3ccccc3N2)c1	0%	1%	11µM*	20%	0%	-3
CN(C)c1ccc(N=Nc2ccc(S(=O)(=O)O)cc2)cc1	x	x	8%	x	x	x
N#Cc1c(-c2cccs2)cc(-c2cccnc2)nc1N	8%	0%	-54%	-16%	-2%	-3
COc1ccc2[nH]cc(C=O)c2c1	0%	-8%	-8%	-2%	15%	-2
O=C1/C(=C\c2cccc([N+](=O)[O-])c2O)SC(=S)N1Cc1ccccc1	-1%	u	-24%	2%	16µM*	-5
O=[N+]([O-])c1cc(C(F)(F)F)ccc1NCCc1c[nH]c2ccc(O)cc12	2%	7%[1.84 µM]	-20%	3%	7%	0
Cc1cc(C)n2nc(-c3ccco3)nc2n1	13µM*	1%	-4%	2%	5%	0
Cc1ccc(CSc2ncn(-c3ccccc3)n2)cc1	1%	20%	11µM*	27%	22%	1
CCOc1ccc(-n2c(SCC(=O)Nc3ccc(F)cc3)nc3c([nH]c4ccccc43)c2=O)cc1	-1%	2%	-9%	x	x	x
CCOC(=O)c1sc2nc(CSc3ccccc3)nc(N3CCC(C(N)=O)CC3)c2c1C	0%	4%	-87%	-12%	21µM*	-1
CN(C(=O)Cn1nnc(-c2ccc(S(C)(=O)=O)cc2)n1)c1ccccc1	1%	1%	4%	x	7%	x
CCOC(=O)Cc1csc(NC(=O)CSc2ncnc3c2cnn3-c2ccccc2Cl)n1	13%	-7%	-41%	22%	21µM*	-1
c1ccc(CCc2ccccc2-c2nc(-c3cccnc3)no2)cc1	4%	4%	-19%	0%	5%	1
CCOC(=O)c1c(-c2ccc(C)cc2)csc1NC(=O)c1cc(=O)c2cc(C)cc(C)c2o1	2%	0%	x	x	u	x
CCOc1ccc(NC(=O)C(Cc2ccccc2)N2C(=O)c3cccc4cccc(c34)C2=O)cc1 (configuration not stated)	3%	2%	-37%	1%	-12%	97*
SMILES	Nrf2 ARE act	A549 tox	BRCA1 expr act	p53 reactivator	Nrf2 inh	IL-2 act
COc1cc2c(cc1OC)CN(C(=S)Nc1cccc(Cl)c1C)CC2	0%	-9%	-21%	-2%	18µM*	2
CCOC(=O)c1c(N)n(-c2ccc(OCC)cc2)c2nc3ccccc3nc12	-1%	6%	-5%	x	x	x
Cc1cccc2sc(NC(=O)C3CCN(S(=O)(=O)c4cc([N+](=O)[O-])ccc4Cl)CC3)nc12	9%	u	-69%	u	12µM*	-1
COc1ccc(C(=O)c2cn(Cc3ccccc3F)c3cc4c(cc3c2=O)OCO4)cc1	0%	-10%	x	x	16%	x
Cc1ccc(Cl)cc1Nc1nn2c(=O)c3ccc(C(=O)NC(C)c4ccccc4)cc3nc2s1 (configuration not stated)	1%	-9%	x	x	-11%	x
Cn1nnnc1Sc1ncnc2scc(-c3ccccc3Br)c12	u	-3%	-63%	-9%	21µM*	1
O=C(O)CCC(=O)Nc1sc2c(c1C(=O)Nc1ccccc1)CCCCC2	14µM*!	-1%	-41%	3%	14%	-3
CCOc1ccccc1CNC(=O)c1ccc2c(c1)nc1n2CCCCC1	0%	-4%	x	x	x	x
O=C(c1ccc2c(c1)N(Cc1ccccc1)C(=O)c1ccccc1S2=O)N1CCC(Cc2ccccc2)CC1 (configuration not stated)	1%	-22%	-20%	x	u	x
Cc1c(C(=S)Nc2ccccc2)cnn1-c1ccc([N+](=O)[O-])cc1	-1%[9.22 µM]	-3%	-30%	-19%	23µM*	1
COCCn1c(=N)c(C(=O)NC2CCCC2)cc2c(=O)n3cc(C)ccc3nc21	-1%	6%	9%	x	3%	x
CC(C)(C)C(=O)Nc1ccc(N2CCN(c3ccc(C(F)(F)F)cn3)CC2)nc1	0%	-11%	-7%	0%	u	1
O=C(NC(=S)Nc1ccc(Cl)cn1)c1cccs1	6.3µM*	3%	u	u	u	0
CC1=NNC(=O)/C1=C\c1cn(-c2ccccc2)nc1-c1ccc(Cl)cc1	u	21µM*	-94%	-16%	13µM*	-1
Cc1occc1C(=O)N/N=C/C=C/c1ccccc1	-5%	10%	10µM*	20%	4%	-1
CC(=O)c1cccc(NC(=S)NC(=O)c2ccc(C)cc2)c1	3%	-14%	7.9µM*	u	u	5
O=C(CSc1nccc(-c2cccs2)n1)Nc1cccc(Cl)c1Cl	2.2µM*	9%	-67%	-3%	-13%	1

Bioassay records deposited in PubChem by National Center for Advancing Translational Sciences (NCATS).
